Our source for the PBM binding z-score values is the supplement of paper PMC6555819.

The experiment concerns VDR:RXRa (NR concentration 270 nM, RXRa partner concentration 90 nM). The experiment in a line: PBM binding z-score (relative to random genomic background probes); higher = stronger binding; sequences stand for … in GC…GCGATTGACAGCGTAGAATGAAGG
As to the method:
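Protein-binding microarray (Agilent 4x180K custom design, double-stranded 60-nt probes: 5' GC cap, 34-nt variable region, 24-nt constant primer region; full probe sequence given). Purified or IVT nuclear receptor:RXRα heterodimers (3:1 NR:RXRα, mostly 270:90 nM) or homodimers were incubated for 1 h in PBS with 2% milk and no ligand, then detected with Alexa488 antibodies. Fluorescence from o1-orientation probes (~5 replicates averaged) was converted to z-scores against 500 random hg19 background probes. Variable regions are seed direct-repeat (DR0–DR5) sites, all their single-nucleotide variants and half-site ablations.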
Turning to GCGACTGTGGCATCAGCAGGTTACCATAACTTAA, the PBM binding z-score was -0.319.
The value for TCATATAGGCAAAAGGTGAAAGTCGGTGTGGTAA was 1.05; that for TGGAGTAGGTTAGGGGCATTCAGAATGGCGTCGA was 1.05; that for CTTGAAAGGTCGTGCTCAGGTGAGTATACCAAAC was 3.55.
The result for CCAGACAGGAGAGAAGGTAACTCAGCCTCGATTA reads -0.312; that for TCTGCTAGGTGAACGATGGTCAGCTAATCTGCTA, -0.621.
For CGAACTAGGTCATCAAGGACAGTGAATACATTGA, the PBM binding z-score turned out to be 5.54.
The result for CGAACTAGGTTAAGGACAGTGAATCTCCGCACGC reads -0.159.
The value for TCTATTAGTTGAAGGGAAACCGACGAGTCCGTTT was 0.851; that for CGAACTAGGTCAGAACAGGTCAGTGAAGGATGAT was 2.68; that for TCTATTAGTTGACGGGCAACCGACGAGTCCGTTT was 0.671.
As for ACATACAGGTGATGAAGGTAACTCAGGCTATCAT, the PBM binding z-score came to 0.555.
The result for CCGAGTAGGTTATGGGGCATACAGGCAACGGTGA reads 0.117.
On to TCTTGTAGATCAATAGAGGTTAAAAAAGTGCGCT, for which the PBM binding z-score was 1.94.
GTTCGGAGGACAAGGTCAGAGCTTTGTCCGTAGA had a PBM binding z-score of 1.42.
In the case of ATCCAAAGGTCGAAGGTGAGTATACCCACCCGAA, the PBM binding z-score amounted to 3.15.
With GCTATTAGTTGAAAGGGGAACCGAATGATTCTCG, the PBM binding z-score is -0.142.
The result for CGAACGAGGGCAAGAGTTGATAGCAAATGCCGAT reads 0.703; that for CGAACTAGATCATTGACAGGACAGTGAATAGTAA, 0.158.
The result for ATATGTAGGTTAGCTGTGGTCATTCAGACTAGGC reads 0.859.
The value for TCTCGGTGGACACGAAGGTCAGAGCTTTCCAGAG was 1.02; that for CCTAGCAGGCCAAGGTCACTCAAGCATTTCGCTT was 2.88.
With CCGACCGGGGCAAGGTTACCATAACGCACAGCCA, the PBM binding z-score was determined as 0.334.
CCTCGGAGGACAACAGGAGGGCAGAGCTGCCAGA: the PBM binding z-score was -0.641.
The value for ATCTCTAGGTAAAGTTCAGTGTAAGATCGATAGA was 2.12; that for GATACAGGGTCAAGGCAAGAGTACGCGTATTGAT was 4.62.
The result for GCGACTGGGGCAAAGCAGATTACCATAAGGTTGG reads -0.591; that for TCTCGGAGGACACGAAGGTCAGAGCATTCCAGAG, 2.31; that for ATCGAAAGGTCGTGAGGTGAGTATGCAGAAAGGC, 3.57.
The value for TTACCAAGGTGAGTTGAGGTCGTTGATCCAACTC was 4.05; that for TCTTTTAGATCAAAGGTTAAGAAAGCCGAAGCCT was 1.51.
CCTTACGGGTCACTCCAGTTTATAGCATCGGAGT gave a PBM binding z-score of 5.1.
The result for AGAACGAGTGCACGCTGAGTTGATAGCAGAGTAG reads 2.1.
The result for TCGTATAGGTAAAAGGTGAAAGTCGGTGTGGTAA reads 1.58.
The value for TCGAATAGGTTAGTCGGGGCATTCAGCCAACATA was 3.04; that for ATCGAAAGGTCGATGTGAGTATAGAGAAAGGGAA was 1.97; that for TCTGCTAGGTCAGTTGGTCAGCTATCGAGCTGCC was 0.206.
TCACATAGGTAAAAGGTGAAAGTCGGTGTGGTAA: the PBM binding z-score came out at 1.8.
The value for CCAGACAGGTGGGAAGGTAACTCAGCCTCGATTA was -0.285; that for TCGAGTAGGTTACCAATGGGGCATTCACCTTTCT was 0.284.
